# Screening results as filed in PubChem.
# Gal4-VP16 FLuc: inhibits Gal4-VP16 luciferase reporter, ROR gamma counter-screen; Drosophila S2 Gal4-VP16 UAS-luciferase, luminescence, 20 h; Potency, µM (titrated, usually from 53.6 µM), for the others: at the top dose activity, negative = inhibition, hits mostly inhibitors; actives 3.5% (n = 310,000);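 further: Gal4-VP16 expression switched on by copper sulfate through the metallothionein promoter; on the % scale 0 is the no-effect control and ±100 the full control effect; nearly all actives have a fitted effect of over 50% in size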
# SW480 rerep: DNA re-replication induction in SW480 cells; SW480 DNA re-replication, Hoechst DNA content imaging, 48 h; Potency, µM (doses to about 46.1 µM), for inactives: at the highest dose re-replication activation, actives largely listed as activators; actives 1.8% (n = 340,000); AID 624297; further: % of control where 0% means no effect; nearly all actives have a fitted effect of over 55% in size
#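 Cells (250 per well) received 23 nL compound or DMSO by pin tool and were kept 48 hr at 37 C, 5% CO2. Nuclei were then stained with Hoechst for 40 min and scanned for DNA content.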
# ELG1 DNA repair: ELG1-dependent DNA repair inhibition. actives 2.3% (n = 330,000). HEK293T ELG1-luciferase reporter, luminescence, 16 h; DNA damage induced by 5-fluorouridine. Potency, µM (doses to about 46.1 µM), for inactives: at the top dose activity change, negative = inhibition, hits mostly inhibitors; further: on the % scale 0 is the no-effect control and ±100 the full control effect; nearly all actives have a fitted effect of over 55% in size
#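 Overnight (16 hr) co-exposure of 2,000 cells/well to 5-fluorouridine and compound at 37 °C preceded detection. Luciferase was quantified via ONE-Glo luminescence; loss of signal denotes inhibition.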
# RORgamma inh: ROR gamma (mouse) transcription inhibition | P51450 | Drosophila S2 Gal4-RORgamma UAS-luciferase reporter, 20 h | Potency, µM (highest dose often 53.6 µM), without a hit: at the top dose activity change, negative = inhibition, actives largely listed as inhibitors | actives 5.4% (n = 310,000) | AID 2551; further: on the % scale 0 is the no-effect control and ±100 the full control effect; nearly all actives have a fitted effect of over 60% in size
# Target sequence (P51450 whole entry, looked up, the tested form may be a part): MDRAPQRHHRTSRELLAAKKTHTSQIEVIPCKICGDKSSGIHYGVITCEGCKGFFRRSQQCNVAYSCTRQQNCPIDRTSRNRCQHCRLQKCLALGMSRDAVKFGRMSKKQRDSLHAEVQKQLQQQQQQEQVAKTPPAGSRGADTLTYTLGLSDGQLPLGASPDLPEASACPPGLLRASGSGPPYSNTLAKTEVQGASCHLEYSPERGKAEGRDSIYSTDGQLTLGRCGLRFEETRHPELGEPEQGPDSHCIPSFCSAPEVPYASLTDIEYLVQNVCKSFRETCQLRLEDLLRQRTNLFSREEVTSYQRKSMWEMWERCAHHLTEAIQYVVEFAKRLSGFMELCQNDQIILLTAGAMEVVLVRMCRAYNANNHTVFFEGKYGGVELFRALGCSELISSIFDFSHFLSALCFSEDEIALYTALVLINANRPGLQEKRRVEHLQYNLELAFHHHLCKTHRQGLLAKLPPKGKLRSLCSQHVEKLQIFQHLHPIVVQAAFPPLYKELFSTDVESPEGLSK
#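 In this cell-based reporter format, copper sulfate (700 uM final) drives Gal4–ROR gamma fusion expression from a metallothionein promoter in Drosophila Schneider cells; compounds preincubated 1 hr, reporter read after 20 hr at ambient temperature.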
# MCF10A rereplic: DNA re-replication induction in MCF 10a cells; MCF 10A DNA re-replication, Hoechst nuclear intensity, 48 h; Potency, µM (doses to about 46.1 µM), without a hit: at the highest dose activity, positive = re-replication, usual class: activators; actives 2.9% (n = 350,000); AID 624296; further: % of control where 0% means no effect; nearly all actives have a fitted effect of over 50% in size
# Active calls of the source: *; u = inconclusive; x = not tested or not shown; ! = not active in a repeat; [ ] = dose if it differs, or a comment. The list is not random: actives were taken first. Their share in the collection is about 10%. The call rests on the fitted dose curve; in most records, active means well fitted curve in the direction sought with a large enough effect; inconclusive means small, poorly fitted or top-dose-only effect, or another doubt; inactive means no such curve, though single readings can be large; an effect the other way counts as inactive or inconclusive. Potency means the concentration at half of the fitted maximal effect.
SMILES,Gal4-VP16 FLuc,SW480 rerep,ELG1 DNA repair,RORgamma inh,MCF10A rereplic
CC(C)c1cccc(C(C)C)c1OCCn1ccnc1,u,u,-4%,22µM*,-1%
CC1CCOC(=O)C=CC=CC(=O)OC2CC3OC4C5OC5(C)C(O)CC4(COC(=O)C1O)C2(C)C31CO1 (configuration not stated),x,u,x,x,0.23µM*
CCOC(=O)[C@]1(C#N)[C@@H]2C=CC(C(C)=O)=CN2[C@@H](C(N)=O)[C@@H]1c1ccsc1,20µM*,-10%,-27%,29%,-1%
CCOP(=O)(OCC)c1nc(-c2ccc(F)cc2)oc1NCc1ccccc1,0%,-18%,u,23%,4.1µM*
C[n+]1c2ccccc2nc2ccc(NCCO)cc21,-15%,u,8.2µM*,-34%,-2%
COC1C(O)C(C)OC(OC2CCC3(C)C(CCC4C3C(O)CC3(C)C(C5=CC(=O)OC5)CCC43O)C2)C1O (configuration not stated),x,1.3µM*,x,x,0.26µM*
CCCCCn1c(=O)c(C(=O)Nc2cnccn2)c(O)c2ccccc21,2%,25%,u,4%,16µM*
COP(=O)(OC)Oc1ccc(C(O)C(Cl)(Cl)Cl)cc1 (configuration not stated),u,-7%,1%,-14%,-1%
Fc1ccc(Cn2nnnc2CN2CCC(n3nnc4cc(C(F)(F)F)ccc43)CC2)cc1,-18%,-6%,u,12%,26µM*
CC[C@]1(O)CC(O[C@@H]2CC(N(C)C)C(O)C(C)O2)c2c(cc3c(c2O)C(=O)c2c(O)ccc(O)c2C3=O)C1C(=O)OC (some centres not stated),2.2µM*,x,x,1.1µM*,x
C[C@]12CC[C@H]3[C@@H](CCC4=CC(=O)CC[C@@H]43)[C@@H]1CC[C@@H]2O,2%,-29%,-4%,-19%,2%
Cc1ccsc1/C=C1\C(=O)NC(=S)N(C)C1=O,22µM*,u,u,u,30%
COc1ccc(CCNC(=O)N2c3ccccc3Sc3ccccc32)cc1,x,24%,x,x,16µM*
c1nc[n]([Sn]([CH]2CCCCC2)([CH]2CCCCC2)[CH]2CCCCC2)n1,22µM*,x,x,u,x
C=C(C=O)C[C@@H]1C[C@H](O)C2OC3C[C@]4(C)OC5/C=C\CC6OC7C(CC=CCC6OC5CCCC4OC3CC2O1)OC1CC2OC3CC(=O)OC3C[C@@H](C)C[C@@]2(C)OC1C[C@@H]7C (some centres not stated),-5%,36%[9.22 µM],4.1µM*,u,0.73µM*
C=C(C)[C@H]1CC[C@]2(C(=O)O)CC[C@]3(C)[C@@H](CC[C@H]4[C@@]5(C)CC[C@@H](O)C(C)(C)[C@@H]5CC[C@@]43C)[C@H]12,6%[17 µM],x,x,-8%[16.9 µM],x
O=C(C(=O)N1CCOCC1)c1cn(Cc2c(F)cccc2Cl)c2ccccc12,9%,0%,27%,7%,-5%
Nc1ccccc1,1%,x,x,-2%,x
O=C(c1cc2cc(Cl)ccc2[nH]1)N1CCC2(CC1)OCCO2,-18%,-2%,u,16%,23µM*
COc1cccc([C@@]2(O)CCCCC2CN(C)C)c1 (some centres not stated),-2%,x,x,-3%,x
CNC(=O)Oc1ccc(-c2cn3cc(C)ccc3n2)cc1,4µM*,u,u,2µM*,8%
CNC(=O)O/N=C/C(C)(C)S(C)=O (configuration not stated),0%,x,x,3%,x
CC/C=C\C[C@@H](/C=C/C=C\C/C=C\C/C=C\CCCC(=O)O)OO,-2%,x,x,u,x
COc1cc([N+](=O)[O-])c2nc(C)ccc2c1[N+](=O)[O-],x,15µM*,x,x,u
O=C1C=CC2C3C(=O)N(c4ccccc4)C(=O)C3C1N2Cc1ccccc1 (configuration not stated),x,3.7µM*,x,x,u
SMILES,Gal4-VP16 FLuc,SW480 rerep,ELG1 DNA repair,RORgamma inh,MCF10A rereplic
O=C(Cc1c(O)c2ccccc2oc1=O)c1ccc(F)cc1,x,-8%,u,x,0%
CC[C@@]1(O)C(=O)OCc2c1cc1n(c2=O)Cc2cc3c(N)cccc3nc2-1,0.35µM*,1%,u,0.02µM*,-65%
CCCCCCCCCOc1ccc2[nH]cc(CCN)c2c1,u,x,x,3.2µM*,x
COC(=O)/C(C)=C\CC12OC(C)(C)C3CC(C=C4C(=O)c5c(OC)c6c(c(CC=C(C)C)c5OC431)OC(C)(CCC=C(C)C)C=C6)C2=O (configuration not stated),-1%,x,x,u,x
Clc1c(Cl)c(Cl)c(Cl)c(Cl)c1Cl,1%,x,x,5%,x
C/C(=N\NC(=O)c1ccccc1)c1c(O)n(C2CCCCC2)c(=O)[nH]c1=O,20µM*,-7%,4%,10µM*,1%
CN1CSC(=S)N(C)C1,11µM*,u,x,10µM*,0%
c1ccc2c(c1)OCC(C1=NCCN1)O2 (configuration not stated),-1%,u,9%,16µM*!,18µM*!
C/C=C1/CN2CC[C@]34C(=C(C=O)[C@H]1C[C@@H]23)Nc1ccccc14,14%,x,x,15%,x
CN1C(=O)C(=Cc2ccccc2Oc2ccc(Cl)cc2)C(=O)N(C)C1=O,-2%[0.365 µM],u,-3%,u,2%
C[C@@H]1O[C@@H](O[C@H]2CC[C@]3(C=O)C4CC[C@]5(C)[C@@H](C6=CC(=O)OC6)CC[C@]5(O)[C@@H]4CC[C@]3(O)C2)[C@H](O)[C@H](O)[C@H]1O (some centres not stated),-6%,x,x,0%,x
Cc1ccc2c(c1)C1CN(C)CCC1N2C(=O)c1cccnc1Cl (configuration not stated),-5%,-5%,11%,0%,-3%
N#CC1=C(N)Oc2c(c(=O)sc3ccccc23)C1c1ccncc1 (configuration not stated),-10%,13µM*,-7%,u,21µM*
COC(=O)C1=C(c2cc3ccccc3s2)C[C@@H]2CC[C@H]1N2C(=O)NC1CCCCC1,x,u,x,x,21µM*
CN(C)c1ccc(C(=O)c2ccc(N(C)C)cc2)cc1,-10%,5.2µM*,u,16%,6.5µM*
COc1ccc(CCn2c(O)c(C=Nc3ccc(F)cc3)c(=O)[nH]c2=O)cc1OC,u,u,u,-14%,7%
CCCSC(=O)Cl,3%,x,x,15%,x
CC[C@@H](C)[C@H](C(CC(=O)N1CCCC1[C@@H](OC)[C@H](C)C(=O)N[C@H](Cc1ccccc1)c1nccs1)OC)N(C)C(=O)[C@H](NC(=O)[C@@H](C(C)C)N(C)C)C(C)C (some centres not stated),x,0.082µM*,x,x,15%
O[N+]1=CC=CCC1=S.On1ccccc1=S.[Zn],0.5µM*,x,x,0.32µM*,x
O=C(CSc1nnc(NC(=O)c2ccccc2[N+](=O)[O-])s1)NCc1ccco1,6%,2%,3%,u,-3%
Cc1c(O)c(=O)ccn1C,-6%,-14%,7%,-6%,u
